Assay outcomes (PubChem)
In the library only some 3.1% were active in any assay of this set; here they are far more common.
S1P3 antag = S1P3 (human) receptor antagonism; Q99500; inhibition, % at 4.98 µM; CHO S1P3 NFAT-BLA reporter, FRET fluorescence, antagonist mode; hit rate 0.27% among 170,000;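 active = inhibition above the plate cutoff, the mean inhibition of test wells on that plate plus 3 SD, cut at about 28% in these data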;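 note: cells challenged with S1P at its EC80 of 0.8 µM; blue over green emission ratio from cleaved BLA substrate after 4 h stimulation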
EP2 modulator = modulators of human EP2 prostaglandin E2 receptor; hit rate 0.83% among 260,000; P43116; induction, % at 25 µM; EP2-expressing cells, cAMP HTRF FRET, PGE2 co-stimulation;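 active = compounds whose cAMP rise, as percent of the full-agonist control response, exceeds 60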;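 note: rat C6 glioma line stably carrying human EP2 under a CMV promoter; the protocol text gives 20 µM as final concentration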
EP2 antag = EP2 receptor (human) inhibition; P43116; C6 glioma cells expressing human EP2, cAMP TR-FRET; cells stimulated with saturating PGE2; inhibition, % at 25 µM; hit rate 0.52% among 260,000; AID 1422;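 active = percent inhibition above 40 after rounding to a whole number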;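 note: rat C6 glioma host cells with rolipram phosphodiesterase inhibitor present; the protocol text gives 20 µM as final concentration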
Cl transport mod = KCC2 (human) Cl- transport modulation | Q9H2X9 | KCC2 cells, thallium flux FluoZin-2 fluorescence | B-score of Tl+ flux slope (higher = more flux/activation; lower = inhibition) at 10 µM | hit rate 2.2% among 190,000 | AID 1456;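 active = thallium flux slope and its plate-corrected score both differing from the plate sample mean at a set confidence after two filtering rounds, in either direction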;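 note: slope of fluorescence scaled to starting intensity during 10 to 20 s after thallium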
Of the large screens only hits and unclear results are named; the others gave an inactive call; ! = not active in a repeat.

S=C(NCCCN1CCOCC1)NC1CCCC1	EP2 antag 93
N#Cc1c(NC(=S)NC(=O)c2ccccc2)sc2c1CCCC2	none
C/C(=N\NC(=O)CSc1nc2nc(C)cc(C)n2n1)c1ccccc1	EP2 antag 128 (no result: S1P3 antag)
O=S1(=O)CC2NC(=S)N(c3cccc(Br)c3)C2C1 (configuration not stated)	EP2 modulator 70
COc1cc(OC)c(NC2c3ccccc3C(=O)N2c2cc(C)ccn2)cc1Cl (configuration not stated)	none
Clc1ccc(CSc2ncnc3c2ncn3[C@@H]2CCCCO2)cc1	EP2 antag 45 (no result: S1P3 antag, Cl transport mod)
O=C(CCC1CCCC1)Nc1cccc(NC(=O)c2ccco2)c1	none (no result: S1P3 antag, Cl transport mod)
O=C(Cn1c2ccccc2c2ccccc21)N1CCn2c(nnc2C2CC2)C1	none (no result: S1P3 antag, Cl transport mod)
O=C(c1nccs1)C1CCN(C(=O)c2cccs2)CC1	none (no result: S1P3 antag, EP2 antag, Cl transport mod)
O=C(NC1CCCCC1)NC1CC2CCCC(C1)N2Cc1ccccc1 (configuration not stated)	none (no result: S1P3 antag, Cl transport mod)
COCCNc1c(-c2ccc(F)cc2)nc2cnccn12	none (no result: S1P3 antag, EP2 antag, Cl transport mod)
COc1ccc2cc(CN(Cc3ccco3)C(=S)Nc3ccc(C)cc3)c(=O)[nH]c2c1	none (no result: S1P3 antag, Cl transport mod)
CS(=O)(=O)N(CC(=O)Nc1ccc2c(c1)OCCO2)Cc1ccccc1	none
C[N@@+]1(CC[N@+]2(C)CCC[C@@H]2c2cccnc2)CCC[C@@H]1c1cccnc1	EP2 antag 47.3 (no result: S1P3 antag, Cl transport mod)
CS(=O)(=O)N(CCc1ccccc1)CC(=O)N1CCCCC1	none
CCCOc1cccc(C(=O)Nc2cccc(NC(=O)c3cccs3)c2)c1	none (no result: S1P3 antag, Cl transport mod)
CCNc1nc(NCC)nc(SCCOC(=O)c2ccccc2)n1	EP2 modulator 63 (no result: S1P3 antag)
Cc1ccccc1C(=O)N/N=C/c1ccc([N+](=O)[O-])s1	Cl transport mod 5.2 (no result: S1P3 antag)
COc1ccccc1NC(=O)Cn1nnc(-c2ccccc2-n2cnnn2)n1	none (no result: S1P3 antag, Cl transport mod)
Cc1sc2ncn(CC(=O)N3CCOCC3)c(=O)c2c1-c1ccc(Cl)cc1	none (no result: S1P3 antag, Cl transport mod)
Brc1cccc(Cn2c(-c3cncs3)nc3ccccc32)c1	EP2 modulator 61 (no result: S1P3 antag, Cl transport mod)
CCOC(=O)c1c(-c2ccccc2)csc1NC(=O)COC	EP2 modulator 80 (no result: S1P3 antag, Cl transport mod)
CCn1c(COc2ccc(Br)cc2)nnc1SCC(=O)Nc1cccc2ccccc12	none (no result: S1P3 antag, Cl transport mod)
Cc1cc(C)c2nc(-c3ccccn3)cc(C(=O)Nc3cc(C)on3)c2c1	S1P3 antag 54 (no result: Cl transport mod)
Cc1ccc2cc(C#N)c(SCC(=O)Nc3ccccc3C(F)(F)F)nc2c1C	none (no result: S1P3 antag, Cl transport mod)
CCn1cc(C=C2C(=O)c3ccccc3C2=O)c2ccccc21	EP2 antag 42
CC(C)CN(CC(C)C)c1nc(N)c(C#N)c(CC#N)c1C#N	S1P3 antag 94
CN(CCC#N)C(=O)Cn1nc(Cc2ccncc2)c2ccccc2c1=O	none (no result: Cl transport mod)
CN(C)c1nc(SCc2ccc(Cl)cc2)nc2c1CCCC2	EP2 modulator 62 (no result: S1P3 antag, Cl transport mod)
CCOc1cccc2cc(-c3nnc(-c4ccccc4)o3)c(=O)oc12	S1P3 antag 65 (no result: EP2 modulator, EP2 antag, Cl transport mod)
COc1nc(C)nc(C)c1Oc1ccc(Cl)cc1Cl	EP2 modulator 65
Cc1sc2nc(SCc3ccc(C(=O)O)cc3)n(Cc3ccco3)c(=O)c2c1C	EP2 modulator 82.5
S=c1nc(COc2ccccc2)[nH]c2ccccc12	EP2 modulator 65.7 (no result: S1P3 antag, Cl transport mod)
COc1ccc2c(c1)c(CCN1C(=O)c3ccccc3C1=O)cn2C(=O)c1ccco1	S1P3 antag 55
Cn1cnc([N+](=O)[O-])c1Sc1nc(N)nc2c1ncn2[C@@H]1C[C@H](O)[C@@H](CO)O1	EP2 antag 48.1 (no result: S1P3 antag, Cl transport mod)
COCCCNC(=O)/C(C#N)=C1\N=C(NC(=O)c2cccs2)c2ccccc21	none
COc1ccc2[nH]c3c(NCCC4=CCCCC4)ncnc3c2c1	EP2 antag 74.5
Cc1cccc(NC(=S)N(Cc2ccco2)Cc2cc3c(C)cc(C)cc3[nH]c2=O)c1	none (no result: S1P3 antag, Cl transport mod)
CCC(C)c1ccc(OCC(=O)Nc2c[nH]c(=O)[nH]c2=O)cc1 (configuration not stated)	none (no result: S1P3 antag, Cl transport mod)
Cn1c(C2CCCCC2)nc2c1c(=O)[nH]c(=O)n2Cc1ccccc1	EP2 modulator 65
CCc1ccc(OCCCC(=O)Nc2nnc(C)s2)cc1	none (no result: S1P3 antag, Cl transport mod)
